Among the data in the supplement of paper PMC4723716 are viability index values, retold here.

± gives the uncertainty stated by the source. The full ranking holds about 9,900 compounds; the median of “viability index relative to DMSO control” is about 1, and the lowest 2% start at about 0.85. The entries come from a sample that favours the lowest values as a whole.

The assay concerns Plasmodium falciparum NF54 stage V gametocytes. The experiment in a line: viability index relative to DMSO control (fraction); higher = less gametocyte killing. The following applies: 2.5 µM, incubation time: 72 h. The method, boiled down:
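Gametocytes (P. falciparum NF54, stage V) were treated with compound at 2.5 µM for 72 hr at 37°C in low oxygen, in serum-free medium at 0.75% gametocytemia and 1.25% hematocrit. Counts of 20–70 µm2 red particles, taken from one field per well after MitoTracker Red CMXRos with saponin, were divided by the plate mean of solvent-only wells. This ratio is the viability index.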

Setting [1] is: library set: Broad Institute DOS.
The mark [2] stands for this setting: library set: Broad Institute Blood Stage.

The compound `COc1ccc(S(=O)(=O)Nc2ccc3c(c2)C(=O)N([C@@H](C)CO)C[C@@H](C)[C@H](CN(C)S(=O)(=O)c2ccc(Cl)cc2)OCCCC[C@H](C)O3)cc1` displayed a viability index under setting [1] of 0.9073 ± 0.0032. Same read-out and setting: in the case of `CC(C)(C)[S@@](=O)N1Cc2cc(C(=O)NCc3ccccc3F)nc(-c3cccc(-c4cncnc4)c3)c2[C@H]1CCO` it was 0.801 ± 0.1; in that of `O=C(C[C@H]1C=C[C@@H](NC(=O)c2ccncc2)[C@@H](CO)O1)NCC1CC1`, 1.08 ± 0.03; in that of `O=C(Nc1cccc(F)c1)N1CCCCN2[C@@H](CO)[C@@H](c3ccc(C#Cc4cccnc4)cc3)[C@@H]2C1`, 0.979 ± 0.089.

`O=S(=O)(c1cccc(F)c1)N1[C@@H]2CNC[C@H]1[C@H]2c1ccc(-c2ccccc2F)cc1` displayed a viability index under setting [1] of 1.06 ± 0.051. On the same count and under the same terms, in the case of `O=C(C[C@H]1CC[C@H]2NC[C@@H](O)COC[C@@H]2O1)Nc1ccc(-c2ccccc2)cc1` it was 0.997 ± 0.036; in that of `C/C=C/c1ccc2n(c1=O)C[C@@H]1N[C@H]2[C@H](C(=O)NC2CCCC2)[C@H]1CO.C/C=C\c1ccc2n(c1=O)C[C@@H]1N[C@H]2[C@H](C(=O)NC2CCCC2)[C@H]1CO`, 1.04 ± 0.018. The same measure, in the same setting: in the case of `CCCNC(=O)N1C[C@@H](O)COC[C@H]2O[C@@H](CC(=O)OC)CC[C@@H]21` it was 1.14 ± 0.053; in that of `COc1ccc(S(=O)(=O)Nc2ccc3c(c2)C(=O)N([C@@H](C)CO)C[C@@H](C)[C@@H](CN(C)S(=O)(=O)c2ccc(Cl)cc2)OCCCC[C@H](C)O3)cc1`, 0.911 ± 0.031; in that of `CCC(=O)N1[C@@H](CO)[C@@H]2c3ccccc3N(C(=O)Nc3ccc(Cl)cc3)C[C@@H]21`, 1.1 ± 0.044. Still for that read-out and setting: in the case of `CN(C)C(=O)c1cccc(-c2ccc([C@H]3[C@@H]4CN(Cc5ccccc5F)C[C@H]3N4)cc2)c1` it was 1.05 ± 0.084; in that of `COc1ccc(S(=O)(=O)Nc2ccc3c(c2)C(=O)N([C@@H](C)CO)C[C@H](C)[C@H](CN(C)S(=O)(=O)c2ccc(Cl)cc2)OCCCC[C@@H](C)O3)cc1`, 0.953 ± 0.064. The compound `CCCC#Cc1cnc2c(c1)C(=O)N([C@H](C)CO)C[C@H](C)[C@H](CN(C)C(=O)Nc1cc(F)ccc1F)O2` came in with a viability index under setting [1] of 1.02 ± 0.081.

As to `C[C@H](CO)N1C[C@H](C)[C@@H](CN(C)C(=O)Nc2ccc3c(c2)OCO3)Oc2ccc(NC(=O)Nc3ccc(C(F)(F)F)cc3)cc2CC1=O`, the viability index under setting [2] is 0.755 ± 0.061.

Take `COc1ccc(NC(=O)N(C)C[C@H]2Oc3c(NC(=O)CCCCCC(=O)Nc4ccccc4N)cccc3C(=O)N([C@H](C)CO)C[C@H]2C)cc1`: under setting [1], the viability index came to 0.62 ± 0.082. Same read-out and setting: in the case of `O=C(C1CCOCC1)N1[C@H](CO)[C@@H](c2ccccc2)C12CN(Cc1cccc(Cl)c1)C2` it was 1.1 ± 0.062. Still for that read-out and setting: next, `Cc1cc(C(=O)Nc2ccc3c(c2)C(=O)N(C)[C@H]2CC[C@H](CC(=O)O)O[C@@H]2CO3)no1`: 0.927 ± 0.12. The same measure, in the same setting: in the case of `C[C@@H]1CCCCO[C@H](CN(C)Cc2ccc(C(=O)O)cc2)[C@@H](C)CN([C@@H](C)CO)C(=O)c2cc(N(C)C)ccc2O1` it was 1.07 ± 0.11; in that of `CC(C)(C)[S@](=O)N1Cc2cc(C(=O)NCCc3ccncc3)nc(-c3cccc(-c4cccc(C#N)c4)c3)c2[C@@H]1CCO`, 1.08 ± 0.081; in that of `O=C(Nc1ccccc1F)N1CCCCN2[C@H](CO)[C@H](c3ccc(/C=C/c4ccccc4)cc3)[C@@H]2C1`, 1.01 ± 0.021. Under setting [1], `COc1cccc(S(=O)(=O)N[C@@H]2CC[C@H](CC(=O)NC3Cc4ccccc4C3)O[C@H]2CO)c1` registered a viability index of 0.907 ± 0.18. On the same count and under the same terms, next, `CC(C)C#Cc1ccc([C@@H]2[C@H](CO)N3C(=O)CN(C(=O)Cc4ccccc4)C[C@@H]23)cc1`: 1.1 ± 0.016. Regarding `C[C@@H]1COCn2nncc2CC[C@H](Cc2cccc(Cl)c2)C(=O)N1`, the viability index under setting [1] is 1.09 ± 0.051.

Under setting [1], `O=C(C[C@H]1CC[C@@H]2NC[C@H](O)COC[C@H]2O1)Nc1ccc(-c2ccccc2)cc1` registered a viability index of 1.0439 ± 3.9e-05. Same read-out and setting: in the case of `COc1ccc2c3c([nH]c2c1)[C@@H](CO)N(Cc1ccc(Cl)cc1)C[C@]31CN(C1)S(C)(=O)=O` it was 0.931 ± 0.095. Same read-out and setting: in the case of `O=C(Nc1cccc(F)c1)N1CCCCN2[C@H](CO)[C@H](c3ccc(C#Cc4cccnc4)cc3)[C@H]2C1` it was 0.848 ± 0.034; in that of `COc1ccc(C(=O)Nc2ccc3c(c2)C(=O)N(C)[C@H]2CC[C@H](CC(=O)NCC4CC4)O[C@H]2CO3)cc1`, 0.823 ± 0.15. The same measure, in the same setting: next, `COc1ccc2c3c([nH]c2c1)[C@@H](CO)N(C[C@]31CCN(CC1)C(=O)Nc1ccccc1)S(C)(=O)=O`: 0.99 ± 0.15; `COc1ccc(S(=O)(=O)Nc2ccc3c(c2)C(=O)N([C@H](C)CO)C[C@@H](C)[C@@H](CN(C)S(=O)(=O)c2ccc(Cl)cc2)OCCCC[C@@H](C)O3)cc1`: 0.533 ± 0.11; `COCC#Cc1ccc([C@@H]2[C@H](CO)N3CCCCN(Cc4cccnc4)C[C@@H]23)cc1`: 1.03 ± 0.068.

`COc1ccc2c3c([C@@H](CO)N(C[C@]33CCN(CC3)C(=O)Nc3cccc(F)c3)C(=O)C3CCCC3)n(C)c2c1` registered a viability index under setting [2] of 0.822 ± 0.039. Under setting [2], `C[C@H]1CN([C@@H](C)CO)C(=O)c2cc(C#Cc3cccc(F)c3)cnc2O[C@@H]1CN(C)C(=O)C1CCCCC1` yielded a viability index of 0.769 ± 0.073. Regarding `C[C@@H]1CN([C@H](C)CO)C(=O)c2cccc(NC(=O)c3nc4ccccc4s3)c2O[C@H]1CN(C)C(=O)Nc1ccc2c(c1)OCO2`, under setting [1], the viability index was 0.9047 ± 0.0069. Turning to `O=C(c1ccc2c(c1)OCO2)N1C[C@@H]2N[C@H](C1)[C@@H]2c1ccc(-c2cncnc2)cc1`, the viability index under setting [1] amounted to 1.08 ± 0.035. On the same count and under the same terms, in the case of `CCS(=O)(=O)Nc1ccc2c(c1)C(=O)N(C)C[C@H](OC)[C@H](C)CN(CC1CCCCC1)[C@H](C)CO2` it was 0.995 ± 0.1. Take `COc1ccc2c3c([nH]c2c1)[C@@H](CO)N(Cc1nccs1)C[C@]31CCN(Cc2cccnc2)CC1`: the viability index under setting [1] turned out to be 0.98 ± 0.062. Same read-out and setting: in the case of `CN1[C@@H]2Cn3c(ccc(-c4ccncc4)c3=O)[C@H]1[C@@H](C(=O)N1CCC(Cc3ccccc3)CC1)[C@@H]2CO` it was 1.11 ± 0.041.
